The results in this text go back to PubChem BioAssay.

Assay [1] deals with Hepatitis C virus NS3 helicase. The assay is described as follows: blockers of NS3h binding to ssDNA – biochemical, fluorescence polarization, LOPAC1280 library, primary screen (AID 687035; in the data active = inhibition above about 37%). Conditions: Purified HCV NS3 helicase, Cy5-dT15 ssDNA binding fluorescence polarization; stronger effect = higher value; concentration not given here. (Fluorescence polarisation rises when a labelled molecule tumbles more slowly, as on binding a larger partner.)

Assay [2] is described as follows: compounds altering Cy5-DNA-NS3h complex signal – biochemical, LOPAC1280, artefact control for HCV NS3 helicase inhibitor project (AID 687037). The settings on record: Cy5-DNA-NS3h complex fluorescence interference counterscreen.
A short description of assay [3]: viability loss with induced miR-34 in A549 – imaging, A549 dox-inducible miR-34, nuclei and caspase counts, primary screen (AID 1347080;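 active = compounds whose cell count with miR-34 switched on is under 0.7 times the count with it off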). The settings on record: A549 miR-34 inducible, Hoechst nuclei count, 48 h.
A short description of assay [4]: blockers of cellular phospholipid synthesis – cell-based, LOPAC library, screen 4, primary screen (AID 1347384). Conditions: animal cells, phospholipid biosynthesis inhibition screen; at 10 µM.
Assay [5] is described as follows: galactose survival enhancers in mitochondrial complex I cybrids – cell-based, galactose medium, ATP luminescence, primary screen (AID 1645843;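 active = z-score of at least 1.8 in each of two replicates, scored against plate mean and spread of sample wells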;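 also: positive z means more ATP and so rescue of galactose-driven cybrid death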). The settings on record: complex I mutant cybrid cells, 72 h, stronger effect = higher value.
Where [6] appears, read: stronger effect = lower value, cell number ratio, induced over uninduced.
[7] abbreviates: measured here: relative caspase fold change +Dox/-Dox.
Setting [8] is: measured here: total cells with miR-34 induction, stronger effect = lower value.
The mark [9] stands for this setting: measured here: total cells without miR-34 induction.

The structures appear in SMILES notation. Active and inactive are the calls of the source. Unless noted, no rule for the calls is given here.

The inhibition is the relative decrease from the control value, in per cent. Turning to `COc1cc(C(O)CO)ccc1O` (stereo not drawn), the inhibition in assay [1] was -1% (inactive). In assay [2], the fluorescence ratio (interference) is 1 (inactive). For the same compound, the fold change in assay [3] (setting [6]) was 0.99 (inactive); in assay [3] (setting [7]), 1.37. The values for the cell count in assay [3] (setting [8]) and in assay [3] (setting [9]) were 9940 and 10000, respectively. In assay [4], the compound was called inactive. In addition, in assay [5], the z-score was 0.42 (inactive).

On to `COc1ccc(/C=C2\COc3ccc(C)cc3C2=O)cc1O`, for which the inhibition in assay [1] is 1% (inactive). For the same compound, the fluorescence ratio (interference) in assay [2] was 1 (inactive). The fold change is 1.16 (inactive) in assay [3] (setting [6]) and 2.59 in assay [3] (setting [7]). Besides, the cell count is 3090 in assay [3] (setting [8]) and 2660 in assay [3] (setting [9]). In assay [4], the outcome was inactive. For the same compound, in assay [5], the z-score is -1.36 (inactive).

As to `CC[n+]1c(/C=C/C=C2/N(C)c3ccccc3C2(C)C)sc2ccccc21`, in assay [1], the inhibition was 1% (inactive). The fluorescence ratio (interference) in assay [2] was 0.9 (inactive). The fold change in assay [3] (setting [6]) was 1.18 (inactive); in assay [3] (setting [7]), 0.865. In addition, the cell count worked out at 1270 in assay [3] (setting [8]) and 1080 in assay [3] (setting [9]). Besides, in assay [4], the compound was called inactive. The z-score in assay [5] is -1.04 (inactive).

Consider `CSc1ccccc1N1CCN(CCCCCC(=O)NC2CCCc3ccccc32)CC1` (stereo not drawn), for which, in assay [1], the inhibition was -5% (inactive). For the same compound, the fluorescence ratio (interference) in assay [2] is 1 (inactive). Also, the results for the fold change in assay [3] (setting [6]) and in assay [3] (setting [7]) were 0.986 (inactive) and 1.19, respectively. In addition, the cell count was determined as 7020 in assay [3] (setting [8]) and 7120 in assay [3] (setting [9]). For the same compound, the outcome in assay [4] was inactive. Moreover, in assay [5], the z-score is -1.29 (inactive).

On to `CN(CC[C@@H](Oc1ccc(C(F)(F)F)cc1)c1ccccc1)CC(=O)O`, for which the inhibition in assay [1] is -2% (inactive). Besides, the fluorescence ratio (interference) in assay [2] was 0.9 (inactive). The results for the fold change in assay [3] (setting [6]) and in assay [3] (setting [7]) were 1.05 (inactive) and 2.04, respectively. The cell count in assay [3] (setting [8]) was 10800; in assay [3] (setting [9]), 10300. Further, the compound was classed as inactive in assay [4]. Moreover, in assay [5], the z-score is 0.395 (inactive).

Consider `COc1ccc(-c2cc3ncc(C)n3c(Nc3ncccc3C(N)=O)n2)cc1OC`, for which the inhibition in assay [1] is -1% (inactive). Besides, in assay [2], the fluorescence ratio (interference) is 1 (inactive). Further, the fold change is 0.944 (inactive) in assay [3] (setting [6]) and 1.3 in assay [3] (setting [7]). Also, the cell count in assay [3] (setting [8]) came out at 8700; in assay [3] (setting [9]), 9220. Moreover, the outcome in assay [4] was inactive. Moreover, the z-score in assay [5] was 0.16 (inactive).

Turning to `O=C(CCCCCN1CCN(c2ccccc2-c2ccccc2)CC1)NC1CCCc2ccccc21` (stereo not drawn), the inhibition in assay [1] was 0% (inactive). The fluorescence ratio (interference) in assay [2] was 1 (inactive). The fold change was 1.17 (inactive) in assay [3] (setting [6]) and 1.11 in assay [3] (setting [7]). Besides, the cell count in assay [3] (setting [8]) was 6130; in assay [3] (setting [9]) it was 5250. In addition, in assay [4], the result was inactive. For the same compound, in assay [5], the z-score is -1.38 (inactive).

On to `C=C1C[C@@]23CC[C@H]4[C@@](C)(CCC[C@@]4(C)C(=O)O)[C@@H]2CC[C@]1(O)C3`, for which the inhibition in assay [1] is -3% (inactive). In addition, the fluorescence ratio (interference) in assay [2] is 1 (inactive). Also, the fold change was 0.931 (inactive) in assay [3] (setting [6]) and 1.06 in assay [3] (setting [7]). Besides, the cell count was 9720 in assay [3] (setting [8]) and 10400 in assay [3] (setting [9]). The compound was called inactive in assay [4]. For the same compound, the z-score in assay [5] is 0.98 (inactive).

`C=C1C[C@@]23CC[C@H]4[C@@](C)(CCC[C@@]4(C)C(=O)OC4OC(CO)C(O)C(O)C4O)[C@@H]2CC[C@]1(OC1OC(CO)C(O)C(O)C1OC1OC(CO)C(O)C(O)C1O)C3` (stereo partly drawn): the inhibition in assay [1] was -1% (inactive). Moreover, in assay [2], the fluorescence ratio (interference) is 1 (inactive). Besides, the results for the fold change in assay [3] (setting [6]) and in assay [3] (setting [7]) were 1.06 (inactive) and 0.521, respectively. Also, the cell count in assay [3] (setting [8]) stood at 10700; in assay [3] (setting [9]), 10100. In assay [4], the outcome was inactive. The z-score in assay [5] was 0.675 (inactive).

In the case of `OCC1O[C@H]([S-])[C@@H](O)C(O)[C@@H]1O.[Au+]` (stereo partly drawn), the inhibition in assay [1] is 36% (inactive). Moreover, the fluorescence ratio (interference) in assay [2] was 1 (inactive). Moreover, the fold change in assay [3] (setting [6]) is 0.895 (inactive); in assay [3] (setting [7]), 0.924. Besides, the cell count in assay [3] (setting [8]) came out at 6430; in assay [3] (setting [9]), 7180. Also, in assay [4], the call was inactive. The z-score in assay [5] was -1.29 (inactive).

Take `Oc1ccc(/C=C/c2ccc(/C=C/c3ccc(O)cc3)c(Br)c2)cc1`: in assay [1], the inhibition was -3% (inactive). In addition, in assay [2], the fluorescence ratio (interference) was 1 (inactive). The fold change was 1.33 (inactive) in assay [3] (setting [6]) and 1.11 in assay [3] (setting [7]). The cell count in assay [3] (setting [8]) worked out at 3040; in assay [3] (setting [9]), 2280. In addition, the compound was called inactive in assay [4]. For the same compound, in assay [5], the z-score is 0.44 (inactive).

Consider `OC[C@H]1OC(n2cnc3c(N[C@H]4CCC[C@@H]4O)ncnc32)[C@H](O)[C@@H]1O` (stereo partly drawn), for which the inhibition in assay [1] was -3% (inactive). For the same compound, in assay [2], the fluorescence ratio (interference) was 1 (inactive). In addition, the fold change in assay [3] (setting [6]) is 1.03 (inactive); in assay [3] (setting [7]), 1.86. Besides, the cell count in assay [3] (setting [8]) came to 10800; in assay [3] (setting [9]) it was 10500. Further, the result in assay [4] was inactive. The z-score in assay [5] is 0.53 (inactive).

`Cn1ncc(S(=O)(=O)Cc2ccccc2)c(Br)c1=O`: in assay [1], the inhibition was -3% (inactive). Also, the fluorescence ratio (interference) in assay [2] is 0.9 (inactive). Besides, the fold change in assay [3] (setting [6]) was 1.14 (inactive); in assay [3] (setting [7]), 1.46. Also, the cell count in assay [3] (setting [8]) is 2510; in assay [3] (setting [9]), 2200. In assay [4], the compound was called inactive. In assay [5], the z-score was -1.24 (inactive).

`Brc1c(Br)c(Br)c2[nH]cnc2c1Br`: in assay [1], the inhibition was 0% (inactive). In assay [2], the fluorescence ratio (interference) was 1 (inactive). For the same compound, the fold change in assay [3] (setting [6]) is 1.11 (inactive); in assay [3] (setting [7]), 2.37. For the same compound, the results for the cell count in assay [3] (setting [8]) and in assay [3] (setting [9]) were 3750 and 3380, respectively. Further, the call in assay [4] was inactive. In assay [5], the z-score is -1.17 (inactive).

As for `Clc1nccc2c1ccc1ccccc12`, the inhibition in assay [1] was -2% (inactive). The fluorescence ratio (interference) in assay [2] was 1 (inactive). In addition, the values for the fold change in assay [3] (setting [6]) and in assay [3] (setting [7]) were 1.47 (inactive) and 1.16, respectively. For the same compound, the cell count came out at 8620 in assay [3] (setting [8]) and 5870 in assay [3] (setting [9]). Moreover, the result in assay [4] was inactive. In assay [5], the z-score was 0.565 (inactive).

As to `CCCCC#Cc1nc(NC)c2ncn([C@@H]3O[C@H](CO)C(O)[C@@H]3O)c2n1` (stereo partly drawn), the inhibition in assay [1] was -2% (inactive). In addition, the fluorescence ratio (interference) in assay [2] was 1 (inactive). Further, the fold change in assay [3] (setting [6]) was 1.02 (inactive); in assay [3] (setting [7]), 2.24. Also, the cell count stood at 10300 in assay [3] (setting [8]) and 10100 in assay [3] (setting [9]). Besides, in assay [4], the call was inactive. Besides, the z-score in assay [5] is 0.245 (inactive).

As for `C[C@](Cc1ccc(O)c(O)c1)(NN)C(=O)O`, in assay [1], the inhibition was -4% (inactive). The fluorescence ratio (interference) in assay [2] was 1 (inactive). Besides, the fold change in assay [3] (setting [6]) was 0.947 (inactive); in assay [3] (setting [7]), 1.36. In addition, the cell count in assay [3] (setting [8]) was 9110; in assay [3] (setting [9]), 9620. Besides, the call in assay [4] was inactive. The z-score in assay [5] is -1.02 (inactive).

In the case of `CCOC(=O)C1=C(C)NC(C)=C(C(=O)OCC)C1c1c(F)c(F)c(F)c(F)c1F`, in assay [1], the inhibition is -5% (inactive). For the same compound, the fluorescence ratio (interference) in assay [2] was 0.9 (inactive). Besides, the fold change in assay [3] (setting [6]) is 1.11 (inactive); in assay [3] (setting [7]), 0.622. For the same compound, the cell count in assay [3] (setting [8]) is 5220; in assay [3] (setting [9]), 4680. In assay [4], the call was inactive. Also, the z-score in assay [5] is -0.415 (inactive).

For `COc1ccc2c(c1)CCC1C2CC[C@@]2(C)C1CC[C@@H]2NCCCCCCN1C(=O)CCC1=O` (stereo partly drawn), the inhibition in assay [1] is -3% (inactive). Besides, the fluorescence ratio (interference) in assay [2] is 1 (inactive). The fold change in assay [3] (setting [6]) was 1.08 (inactive); in assay [3] (setting [7]), 0.876. Besides, the cell count worked out at 8060 in assay [3] (setting [8]) and 7440 in assay [3] (setting [9]). Moreover, the compound was called inactive in assay [4]. Also, in assay [5], the z-score is -1.29 (inactive).

`Nc1ccc(-c2ccc3ccccc3n2)cc1`: in assay [1], the inhibition is -2% (inactive). In addition, in assay [2], the fluorescence ratio (interference) was 1 (inactive). Further, the fold change was 1.1 (inactive) in assay [3] (setting [6]) and 1.06 in assay [3] (setting [7]). Besides, the cell count in assay [3] (setting [8]) came out at 7600; in assay [3] (setting [9]), 6930. The outcome in assay [4] was inactive. Besides, in assay [5], the z-score is -1.29 (inactive).

Regarding `Clc1ccc(N2CCN(Cc3cc4ccccn4n3)CC2)cc1`, the inhibition in assay [1] was -6% (inactive). The fluorescence ratio (interference) in assay [2] was 0.9 (inactive). The fold change is 1.01 (inactive) in assay [3] (setting [6]) and 1.14 in assay [3] (setting [7]). Further, the results for the cell count in assay [3] (setting [8]) and in assay [3] (setting [9]) were 9670 and 9570, respectively. Further, the call in assay [4] was inactive. Also, in assay [5], the z-score was -1.08 (inactive).
